# Assay results from the OligoGym collection.
# Target: LIPA
# Experiment: pooled miR-30 sensor sort-seq; sequence = guide strand
# Details: shRNA
# Note: reference of the scale not given here.
row,Sequence,sensor-assay potency score (higher = more potent)
1,TTGACGTCGTAGACATCTGCAA,-0.272
2,TTCAGTATGACATGAGTGCAAA,-1.31
3,TTAACCATTAACAAGCATTGTA,0.00545
4,TTACAAAGTAGTATTCGCCCTG,0.166
5,ATCTTCTGTCTCAACTAGGTAT,-0.881
6,TTTGTCTCCAAATAAGTCCTTA,-0.0541
7,TATTGTAAGGAAATGATGCTGC,0.625
8,TTAACAAGCATTGTACTGTTAG,-0.745
9,TATATCCATCTTCTGTCTCAAC,-1.24
10,TTGACTATGCACCTGCTGCAGG,-0.688

# Target: LIPK
# Experiment: as above
# Details: shRNA
row,Sequence,sensor-assay potency score (higher = more potent)
1,TATTTAACTGTGACAACTGGAG,-0.414
2,TATTGCTGTTGGAACTTCCATC,-0.879
3,TTTCTTGTCATAACCATACATA,-0.84
4,TAGGTCTTGGTAAATTTCCTGA,-0.456
5,TTGTAGTGTGGAATCAGCTTGT,0.39
6,TTCCTTTCTTGTCATAACCATA,-1.36
7,AACACCTTAACTACTCGCCTGG,-0.456
8,TAGCTTTCGATTGCACACTTTG,-1.01
9,TAATGTTGTATAAAGGAGGTGT,0.558
10,TATCTTAATCTTTTTAGCCAGT,-0.586
11,TTGTTGTAACATCATACTCTTC,-0.891
12,TTTGTCACCAAACAACACCTTA,-0.763

# Target: LITAF
# Experiment: as above
# Details: shRNA
row,Sequence,sensor-assay potency score (higher = more potent)
1,TTAACAGCCACTGTCTCTTCAT,-0.139
2,TATAGGACAGCTGACTCACGAT,-0.462
3,TAATTGGATTGTTATTGGGGAT,-0.833
4,TTATAGGACAGCTGACTCACGA,0.0157
5,TAACAGCCACTGTCTCTTCATA,-1.19
6,TAATGGTCCACGTCCTGCAGGG,-0.698
7,AATAACTGTTAACAGCCACTGT,-0.0828
8,TTGCAGGAAGGACAACACATTT,-1.76
9,ATAACTGTTAACAGCCACTGTC,-0.861
10,ACAGTAATGGTCCACGTCCTGC,-1.32
11,TAACTGTTAACAGCCACTGTCT,-0.461
12,TGACTCACGATCATCTTGTTGC,-0.0822

# Target: LMO4
# Experiment: as above
# Details: shRNA
row,Sequence,sensor-assay potency score (higher = more potent)
1,TTAAGATGATACACATTGCCTT,-0.509
2,TGGTGTAACAGGACGTGCCGAT,-0.601
3,TAAGATGATACACATTGCCTTG,-0.884
4,TAGAGCATGTAAAACACTTAAG,-1.33
5,TAACCTAATGTAGTCATTTCTG,-0.956
6,TAGTGGATTGCTCTGAAGTGAA,-0.987
